Potency data for 43 molecules are collected here from PubChem BioAssay (NCATS).

Test [1] deals with Zika virus NS2B-NS3 protease (unlinked complex). Nature of the test: Primary screen GU Rhodamine qHTS for Zika virus inhibitors: Unlinked NS2B-NS3 protease assay (AID 1347159). Also: nearly all actives have a fitted effect of over 60% in size. The procedure, abridged: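 Percent inhibition derives from the 15-min fluorescence change (ex 480, em 540 nm), normalized to no-enzyme and no-inhibitor wells. Reactions contained 25 nM NS2B-NS3 complex and 1.5 microM substrate in 10 mM Tris-HCl pH 8.0.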
For orientation: In qHTS, concentration-response curves come from the screen itself.

For test [2], the system named is Zika virus NS2B-NS3 protease (linked construct). Nature of the test: Primary screen NINDS Rhodamine qHTS for Zika virus inhibitors (AID 1347160). Also: nearly all actives have a fitted effect of over 55% in size. The procedure, abridged: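 In 10 mM Tris-HCl pH 8.0 containing 0.01% Tween 20, linked NS2B-NS3 protease (25 nM final) is exposed to test compounds for 15 min. Cleavage of 1.5 microM Rhodamine110 substrate is tracked by fluorescence over 15 min.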

Inconclusive results are not listed. Where a call stands in place of a potency, no number is given. Activity calls are given as the source filed them. Calls follow the shape of the dose curve; as a rule, active = well fitted inhibition curve with a large enough effect; inconclusive = small, poorly fitted or top-dose-only effect; inactive = no such curve, though single readings can be large or run the other way.

Consider `C=C(C(=O)O[C@H]1C/C(C)=C/CC/C(CO)=C/[C@H]2OC(=O)C(=C)[C@H]12)C(O)CO` (stereo partly specified), for which the Potency result in test [1] and in test [2] was “inactive” throughout.
As to `CC(C)C(C)C(O)C1CC23CC(=O)C4(O)C(=C2CCC3C1C)C=CC1(O)CC(O)CCC14C` (stereo unspecified), the Potency result in test [1] and in test [2] was “inactive” each time.
With `O=C(NCCO)c1cccc(-c2cc(Nc3ccc(OC(F)(F)F)cc3)ncn2)c1`, the Potency entry in test [1] and in test [2] was “inactive” each time.
`C=CCCN1CCC2(CC1)CN(C(=O)c1c(F)cccc1F)c1ccc(Cl)cc12`: the Potency entry in test [1] and in test [2] was “inactive” in each case.
With `C=C1C(=O)O[C@@H]2C[C@H](C)[C@@H]3CC(=O)[C@H](O)[C@@]3(C)C[C@H]12`, the Potency result in test [1] and in test [2] was “inactive” throughout.
`CNc1nc(Nc2ccc(C(=O)N3CCOCC3)cc2OC)nc2[nH]cc(Cl)c12`: the Potency result in test [1] and in test [2] was “inactive” throughout.
For `CCN(CC)C(=O)C(c1ccccc1)N1CCN(c2ccc(NC(=O)c3ccccc3-c3cccnc3)cc2F)CC1` (stereo unspecified), the Potency entry in test [1] and in test [2] was “inactive” throughout.
For the molecule `COc1cc2nc(N3CCN(C(=O)c4ccco4)C4CCCCC43)nc(N)c2cc1OC` (stereo unspecified), the Potency result in test [1] and in test [2] was “inactive” in each case.
For the molecule `C=C1CC[C@@H](O)[C@]2(C)C[C@H]3OC(=O)C(=C)[C@H]3CC12` (stereo partly specified), the Potency entry in test [1] and in test [2] was “inactive” throughout.
`CCN1CCN(Cc2ccc(NC(=O)c3ccc(C)c(Oc4ccnc5[nH]ccc45)c3)cc2C(F)(F)F)CC1`: the Potency result in test [1] and in test [2] was “inactive” in each case.
Turning to `Cc1ccc(S(=O)(=O)NCc2ccc(C(=O)NCCN(Cc3ccccc3)C(C)C)cc2)cc1`, the Potency entry in test [1] and in test [2] was “inactive” throughout.
For `Cc1nc(NC(=O)N2CCC[C@H]2C(N)=O)sc1-c1ccnc(C(C)(C)C(F)(F)F)c1`, the Potency result in test [1] and in test [2] was “inactive” each time.
For the molecule `CC(C)(O)c1ccn2c(-c3ccc(F)c(-c4ccc(F)cc4C#N)c3)cnc2c1F`, the Potency entry in test [1] and in test [2] was “inactive” each time.
For `C/C(=C/C=C\C=C\Cc1cnco1)[C@@H](O)C(C)(C)C(N)=O`, the Potency result in test [1] and in test [2] was “inactive” in each case.
Regarding `CC(O)(C(=O)C1CC1(CO)COC1OC(CO)C(O)C(O)C1O)C1C(O)CC2C3CC=C4CC(O)CC(O)C4(C)C3C(O)CC21C` (stereo unspecified), the Potency entry in test [1] and in test [2] was “inactive” in each case.
`CC(=O)OC(C)(C)/C=C/C(=O)[C@](C)(O)[C@H]1C(O)C[C@@]2(C)[C@@H]3CC=C4[C@@H](C=C(O[C@@H]5O[C@H](CO)[C@@H](O)[C@H](O)[C@H]5O)C(=O)C4(C)C)[C@]3(C)C(=O)C[C@]12C` (stereo partly specified): the Potency entry in test [1] and in test [2] was “inactive” in each case.
With `OC(c1ccc(-c2ccc(CN3CCN(Cc4ccncc4)CC3)cc2)c(F)c1)(C(F)(F)F)C(F)(F)F`, the Potency result in test [1] and in test [2] was “inactive” throughout.
Turning to `O=C(NCCN1CCC(n2c(=O)[nH]c3ccccc32)CC1)c1cc2cc(F)ccc2[nH]1`, the Potency result in test [1] and in test [2] was “inactive” each time.
With `CC1(C)CC[C@]23CO[C@@]4(CCC5[C@@]6(C)CC[C@H](O[C@@H]7OC[C@H](O[C@@H]8O[C@H](CO)[C@@H](O)[C@H](O)[C@H]8O[C@@H]8OC[C@@H](O)[C@H](O)[C@H]8O)[C@H](O)[C@H]7O)[C@@](C)(CO)C6CC[C@@]5(C)[C@]4(C)CC2=O)[C@@H]3C1` (stereo partly specified), the Potency entry in test [1] and in test [2] was “inactive” throughout.
Turning to `NS(=O)(=O)c1ccc(N2CCN(CC[C@@H]3OCCc4ccccc43)CC2)cc1`, the Potency entry in test [1] and in test [2] was “inactive” each time.
For `CC(C)(Cc1nc(-c2ccc(O)cn2)no1)C(=O)NC1=C(C(=O)O)CCCC1`, the Potency entry in test [1] and in test [2] was “inactive” throughout.
For the molecule `CC(C)OC(=O)N1CCC(Oc2ncnc3c2cnn3-c2ccc(S(C)(=O)=O)cc2F)CC1`, the Potency result in test [1] and in test [2] was “inactive” in each case.
With `C=C1C(OC2OC(CO)C(O)C(O)C2O)CC2C(C)(C)C(O)CCC2(C)C1CC/C(C)=C\COC(=O)CC(=O)O` (stereo unspecified), the Potency result in test [1] and in test [2] was “inactive” each time.
Take `Cc1ccc(F)cc1S(=O)(=O)N[C@@H]1CCN(Cc2ccc(OC(C)C)cc2)C1`: the Potency result in test [1] and in test [2] was “inactive” throughout.
In the case of `Cc1csc2c(N[C@@H](C)CN3CCN(S(=O)(=O)c4ccc(Cl)c(Cl)c4)CC3)ncnc12`, the Potency result in test [1] and in test [2] was “inactive” each time.
Turning to `CN(C)CCN(Cc1ccc(-c2ccc(CNCCc3ccccc3)cc2)cc1)C(=O)CCC1CCCC1`, the Potency entry in test [1] and in test [2] was “inactive” in each case.
For the molecule `O=C(COc1ccc(C(=O)c2ccccc2)cc1)NC1CCN(Cc2ccccc2)CC1`, the Potency entry in test [1] and in test [2] was “inactive” in each case.
`C=C1C(=O)O[C@@H]2C[C@]3(C)[C@@H](CCC(C)O)[C@@H]3C[C@H]12` (stereo partly specified): the Potency entry in test [1] and in test [2] was “inactive” each time.
Consider `O=C(Nc1cccnc1)c1cc(-c2ccnc(F)c2)ccc1OCc1ccccc1`, for which the Potency result in test [1] and in test [2] was “inactive” in each case.
For the molecule `CO[C@H]1[C@@H](O)[C@H](O[C@H]2CC[C@@]3(C)C(CCC4C3CC[C@]35COC6(COC(=O)C6)C3CCC45O)C2)O[C@@H](C)[C@@H]1OC1OC(CO)C(OC2OC(CO)C(O)C(O)C2O)C(O)C1O` (stereo partly specified), the Potency entry in test [1] and in test [2] was “inactive” throughout.
`COc1ccc(C2Oc3c(OC)cc(CCCO)cc3C2COC2OC(CO)C(O)C(O)C2O)cc1OC` (stereo unspecified): the Potency entry in test [1] and in test [2] was “inactive” in each case.
For the molecule `CCCCNc1ncc2c(-c3ccc(S(=O)(=O)N4CCOCC4)cc3)nn(C3CCC(O)CC3)c2n1` (stereo unspecified), the Potency result in test [1] and in test [2] was “inactive” throughout.
On to `CC(NCCCc1cccc(C(F)(F)F)c1)c1cccc2ccccc12` (stereo unspecified), for which the Potency entry in test [1] and in test [2] was “inactive” throughout.
In the case of `Cc1cc(N2CCOCC2)ccc1Nc1nc(NC2CCCCC2)c2[nH]cnc2n1`, the Potency entry in test [1] and in test [2] was “inactive” in each case.
As to `CC(=O)OC(C)(C)/C=C/C(=O)C(C)(O)C1C(O)CC2(C)C3CC=C(C(C)(C)C(=O)O)C(CC(=O)O)C3(C)C(=O)CC12C` (stereo unspecified), the Potency result in test [1] and in test [2] was “inactive” throughout.
As to `CN1CC2CN(c3ccc4oc5ccccc5c(=O)c4c3)CC2C1` (stereo unspecified), the Potency result in test [1] and in test [2] was “inactive” in each case.
In the case of `COc1c(C)cnc(Cn2cc(C#CCC(C)(C)O)c3c(Cl)nc(N)nc32)c1C`, the Potency result in test [1] and in test [2] was “inactive” in each case.
As to `Cn1ncc(Cl)c1-c1cc(C(=O)N[C@H](CN)Cc2ccc(F)c(F)c2)oc1Cl`, the Potency entry in test [1] and in test [2] was “inactive” throughout.
On to `CCC[C@H](N[C@H]1CCc2cc(F)cc(F)c2C1)C(=O)Nc1cn(C(C)(C)CNCC(C)(C)C)cn1`, for which the Potency entry in test [1] and in test [2] was “inactive” each time.
For `COc1ccc(S(=O)(=O)Nc2c(C)cc(C)cc2C)cc1`, the Potency result in test [1] and in test [2] was “inactive” throughout.
As for `CCCc1cc(C)[nH]c(=O)c1CNC(=O)c1cc(-c2ccc(N3CCN(C(C)C)CC3)nc2)cc2c1cnn2C(C)C`, the Potency entry in test [1] and in test [2] was “inactive” in each case.
Turning to `CC(C)S(=O)(=O)c1ccc2nccc(Nc3ccc4scnc4c3)c2c1`, the Potency result in test [1] and in test [2] was “inactive” throughout.
`CCN(CC)CCCCCCNc1cc(OC)cc2c(C)ccnc12`: the Potency result in test [1] and in test [2] was “inactive” throughout.
